Only some compounds are listed: those with a hit (about 2.9% of all), similar ones and a draw of the others.
FBA Mtb inh – inhibitors of M. tuberculosis fructose-bisphosphate aldolase | AID 588726 | inhibition, % at 1 µM | actives 2.3% (n = 360,000) | purified M. tuberculosis FBA, fluorescence read-out;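 also: 0% = vehicle and 100% = reference inhibitor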
Target sequence (P9WQA3 whole entry, looked up): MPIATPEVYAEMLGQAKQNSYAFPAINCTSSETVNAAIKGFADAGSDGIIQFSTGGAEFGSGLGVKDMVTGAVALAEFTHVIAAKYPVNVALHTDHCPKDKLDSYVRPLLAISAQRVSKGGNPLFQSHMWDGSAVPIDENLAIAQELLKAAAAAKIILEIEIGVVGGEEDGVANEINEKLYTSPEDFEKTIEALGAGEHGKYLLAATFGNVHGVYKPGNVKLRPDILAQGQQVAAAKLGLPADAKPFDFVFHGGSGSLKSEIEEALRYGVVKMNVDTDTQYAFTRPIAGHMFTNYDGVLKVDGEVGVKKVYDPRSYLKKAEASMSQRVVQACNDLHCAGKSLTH
Mtb BioA inh – BioA (M. tuberculosis) enzyme inhibition; purified M. tuberculosis BioA enzyme, plate reader; inhibition, % at 9.99 µM; actives 0.096% (n = 360,000); AID 602481; in the data active = inhibition above about 40%
Mtb hypoxia rep – inhibitors of hypoxia-regulated fluorescent reporter in Mycobacterium tuberculosis; actives 0.1% (n = 300,000); M. tuberculosis hypoxia-regulated fluorescent reporter, fluorescence; fluorescence inhibition, % (test concentration not listed); AID 1159583; in the data active = fluorescence inhibition mostly above about 23%, no sharp cut-off; inactive = mostly below about 17%
GDH-TPI counter-1 – inhibits GDH-TPI coupling enzymes, artifact for Mtb FBA screen; actives 1.2% (n = 360,000); AID 588335; GDH-TPI coupled enzyme counterscreen, NADH absorbance; inhibition, % at 4.8 µM; in the data active = inhibition above about 30%;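 also: 0% = DMSO wells and 100% = wells lacking the enzyme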
FadD28 FP inh – inhibitors of Mycobacterium tuberculosis FadD28 bisubstrate binding; FadD28 bisubstrate probe binding, fluorescence polarization; inhibition, % at 12.5 µM; actives 0.22% (n = 360,000); AID 588549; in the data active = inhibition above about 8.5%, passing the limit was not always enough
Mtb FBA confirm – Mtb FBA inhibition, confirmed | shares compounds with FBA Mtb inh | purified M. tuberculosis FBA, fluorescence read-out | inhibition, % at 1 µM | actives 78% (n = 5,600) | AID 651616;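 also: 0% = vehicle wells and 100% = reference inhibitor wells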
GDH-TPI counter-2 – GDH-TPI inhibition counter-screen for FBA inhibitors. shares compounds with FBA Mtb inh. GDH-TPI coupled enzyme counterscreen, fluorescence. inhibition, % at 1 µM. actives 81% (n = 5,600). AID 652141; in the data active = inhibition above about 10%
Starred values were filed as active, the others as inactive; nt = not tested or not shown; + = active, no number. Rule as the data show it, unless noted: active = inhibition above about 27%; inactive = the rest.

SMILES	FBA Mtb inh	Mtb BioA inh	Mtb hypoxia rep	GDH-TPI counter-1	FadD28 FP inh	Mtb FBA confirm	GDH-TPI counter-2
O=C1[C@H]2C(c3ccccc3)=NN(c3ccccc3)[C@H]2C(=O)N1c1ccccc1	31*	nt	14	1	1	67*	59*
CCOC(=O)c1cn2nc(Oc3ccccc3)ccc2n1	6	1	-10	-5	-2	nt	nt
O=C(COc1ccc2ccc(=O)oc2c1)NC1CCCCC1	32*	5	12	32*	-1	105*	74*
N/C(=N\OC(=O)c1ccoc1)c1ccc(Br)cc1	38*	1	9	-3	-4	155*	150*
O=C(COC(=O)c1ccccc1NCCO)Nc1ccc(S(=O)(=O)NC2=NCCCCC2)cc1	84*	-4	12	18	-1	84*	61*
NS(=O)(=O)OCC1CCCCC1	-2	-1	3	4	-2	nt	nt
O=C(Nc1c2ccccc2nc2ccccc12)C(Cl)(Cl)Cl	90*	-2	12	8	0	14	3
CCc1ccc(-c2cc(C(=O)NCCCn3ccnc3)c3ccccc3n2)s1	nt	nt	-1	nt	nt	nt	nt
CC(C)N1CC(O)=C(c2nc3ccccc3c(=O)[nH]2)C1=N	44*	nt	nt	10	0	+	170*
Cc1cc(-c2ccccc2)cc(-c2ccccc2)[n+]1CCc1ccccc1	9	7	20	4	-3	nt	nt
CCOC(=O)Cn1c(-c2ccc(Cl)nc2)nc2ccccc21	43*	nt	-3	11	0	122*	106*
CC(=O)Oc1ccc2c(C)c(CC(=O)N3CCN(C(=O)C4COc5ccccc5O4)CC3)c(=O)oc2c1C (stereo not given)	44*	-2	1	2	0	3	-3
COc1ccc(-c2ccc(CCC(=O)O)n2CC2CCCO2)cc1 (stereo not given)	33*	nt	-8	11	0	+	144*
O=C(NN=Cc1c[nH]c2ccccc12)c1ccccc1	nt	nt	12	nt	nt	nt	nt
CCc1ccc(-c2cc(C(=O)NCc3ccccn3)c3ccccc3n2)cc1	29*	nt	11	-1	-2	88*	65*
COc1ccc(Cn2c(O)c(C=NCCN3CCOCC3)c(=O)[nH]c2=O)cc1	0	-1	0	9	0	nt	nt
CCOC(=O)c1sc(=S)n(-c2ccccc2)c1N(C(C)=O)C(C)=O	0	1	5	11	0	nt	nt
COc1cc(OC)cc(C(=O)NCCNc2nc3cc(C)cc(C)c3cc2C#N)c1	31*	-1	5	12	-2	-9	-4
Nc1c(C(=O)Nc2ccccc2)sc2nc(N3CCOCC3)c3c(c12)CCCC3	51*	0	nt	22	-1	158*	160*
CCN1CCN(C(=O)c2cc3cc(F)ccc3[nH]2)CC1	82*	0	12	3	0	148*	96*
CC(C)NC(=O)Nc1ccc2c(c1)C(=O)N([C@@H](C)CO)C[C@H](C)[C@@H](CN(C)C(=O)NC1CCCCC1)O2	nt	-1	nt	nt	nt	nt	nt
CCNC(=O)C[C@@H]1CC[C@@H]2[C@H](COC[C@@H](O)CN2C(=O)C2CC2)O1	nt	-1	nt	nt	nt	nt	nt
O=C(COC(=O)c1ccccc1C(=O)c1ccccc1)Nc1cccc([N+](=O)[O-])c1	55*	-1	nt	5	0	85*	74*
COc1ccc(-c2nc3nc(SC)nn3cc2C)cc1F	16	nt	2	1	-4	nt	nt
c1cc(-c2cnc3cccnn23)c2cccnc2c1	38*	1	nt	16	-3	127*	115*
SMILES	FBA Mtb inh	Mtb BioA inh	Mtb hypoxia rep	GDH-TPI counter-1	FadD28 FP inh	Mtb FBA confirm	GDH-TPI counter-2
Oc1ccc(Br)cc1C=Nn1c(-c2ccccc2)n[nH]c1=S	nt	nt	10	nt	nt	nt	nt
COc1cccc(C=NNc2ccc(S(=O)(=O)Nc3ccccc3C(=O)O)cc2[N+](=O)[O-])c1O	nt	nt	22	nt	nt	nt	nt
O=C(C1=C[C@H](c2ccc(Br)cc2)C[C@H](OCc2ccc(CO)cc2)O1)N1CCCCCCC1	nt	-1	nt	nt	nt	nt	nt
COCCCNC(=O)/C(C#N)=C/c1c(N2CCN(C)CC2)nc2c(C)cccn2c1=O	92*	0	15	1	1	56*	44*
c1ccc(-c2nc(-c3nccc4ccccc34)oc2-c2ccccc2)cc1	62*	nt	11	5	-4	91*	52*
Cc1cc(C)nc(NN=Cc2cccc3ccccc23)n1	nt	nt	10	nt	nt	nt	nt
COc1ccc2oc(=O)cc(C)c2c1	21	nt	nt	8	-3	nt	nt
CCC(=O)N(C)C[C@H]1Oc2cc(-c3ccc(OC)cc3)ccc2S(=O)(=O)N([C@H](C)CO)C[C@H]1C	nt	3	nt	nt	nt	nt	nt
CC(=NNC(=O)c1ccccn1)c1ccc(O)cc1	nt	nt	7	nt	nt	nt	nt
CCOC(=O)CC1c2ccc(C(F)(F)F)cc2S(=O)(=O)N1C(C)(C)C (stereo not given)	nt	nt	-8	nt	nt	nt	nt
C[C@H](CO)N1C[C@H](C)[C@@H](CN(C)C(=O)Nc2ccc(F)cc2)OCCCC[C@H](C)Oc2ccc(NC(=O)CCC(F)(F)F)cc2C1=O	nt	16	nt	nt	nt	nt	nt
CCOc1ccc(-c2cc(C)[n+](CCO)c(-c3ccc(OCC)cc3)c2)cc1	63*	7	12	28	-3	67*	49*
CC(=O)c1cc2c(ccc3ccccc32)oc1=O	50*	-15	17	11	-3	73*	60*
COc1cc(C(=O)NCCNc2nc3cc(C)ccc3cc2C#N)cc(OC)c1OC	13	-1	3	10	0	nt	nt
N#CC(=Cc1ccc(Cl)cc1Cl)c1n[nH]c(Cn2cncn2)n1	nt	nt	7	nt	nt	nt	nt
COc1ccc2[nH]c(C(=O)NCCc3ccccc3)cc2c1	48*	1	18	-3	0	5	-4
Cc1cc(OCC(=O)N[C@@H](Cc2ccccc2)C(=O)O)c2c3c(c(=O)oc2c1)CCCC3	51*	1	nt	-6	-10	161*	117*
COc1cccc2c(=O)c(C/C=C(/C)Cl)c(C)[nH]c12	39*	5	-2	4	-5	50*	42*
CNc1cncc(-c2ccc(O)cc2C)n1	13	0	nt	9	-2	nt	nt
O=C(N[C@H]1CC[C@@H](CC(=O)N2CCCCC2)O[C@@H]1CO)c1cccc(F)c1	nt	6	nt	nt	nt	nt	nt

Bioassay records as filed in PubChem BioAssay.
